Sampled rows, rich in hits. Any-hit rate of the full collection: about 2.4%.
POLB inh: inhibitors of human DNA polymerase beta; Pol beta primer extension/strand displacement, fluorescence kinetic; 340,000 compounds, 1.3% hits; Potency, µM (top dose mostly 114 µM), for the others: at the top dose activity change, negative = inhibition, usual class: inhibitors; AID 485314; P06746; further: potency means the concentration at half of the fitted maximal effect; on the % scale 0 is the no-effect control and ±100 the full control effect
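Preincubation: enzyme (10 nM) with compound, 15 min, RT. Reaction: substrate added to 50 nM final. Reads: 0 and 10 min. Analysis: normalized, Hill fit.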
FEN1 inh: human FEN1 inhibition; Potency, µM (titrated, usually from 114 µM), inactives show at the top dose activity change, negative = inhibition, most hits filed as inhibitors; 390,000 compounds, 0.35% hits; P39748; Recombinant FEN1 flap cleavage, fluorescence, 15 min; further: potency means the concentration at half of the fitted maximal effect; on the % scale 0 is the no-effect control and ±100 the full control effect; nearly all actives have a fitted effect of over 65% in size
Target sequence (P39748 whole entry, looked up): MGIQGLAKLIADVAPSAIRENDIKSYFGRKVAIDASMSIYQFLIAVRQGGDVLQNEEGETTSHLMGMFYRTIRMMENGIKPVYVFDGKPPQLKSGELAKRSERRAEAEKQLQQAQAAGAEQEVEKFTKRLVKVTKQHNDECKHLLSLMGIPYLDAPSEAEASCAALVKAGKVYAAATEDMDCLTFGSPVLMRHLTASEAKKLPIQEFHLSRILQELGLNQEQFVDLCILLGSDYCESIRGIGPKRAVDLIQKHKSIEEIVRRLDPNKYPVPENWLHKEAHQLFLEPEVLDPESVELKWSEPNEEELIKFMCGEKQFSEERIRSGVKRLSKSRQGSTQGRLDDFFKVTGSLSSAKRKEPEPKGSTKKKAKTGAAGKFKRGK
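Recombinant FEN1 (10 nM) was preincubated with pin-transferred compounds for 15 min at room temperature, then flap DNA substrate (50 nM final) was added. Plates were read at 0 and 15 min, and normalized concentration–response data were fitted to a four-parameter Hill equation.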
Pol eta inh-1: DNA polymerase eta (human) inhibition | Q9Y253 | recombinant Pol eta, fluorescent DNA replication assay | Potency, µM (top dose mostly 114 µM), without a hit: at the highest dose activity change, negative = inhibition, most hits filed as inhibitors | 390,000 compounds, 1.2% hits | AID 588591; further: potency means the concentration at half of the fitted maximal effect; on the % scale 0 is the no-effect control and ±100 the full control effect
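Pol eta at 10 nM preincubated with compounds 15 min at room temperature; reaction started with fluorescent substrate (50 nM final) and read kinetically at 0 and 10 min.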
Pol kappa inh-1: inhibitors of human DNA polymerase kappa | purified Pol kappa, fluorescent DNA synthesis assay, 10 min | Potency, µM (top dose mostly 107 µM), for inactives: at the highest dose activity, negative = inhibition, usual class: inhibitors | 400,000 compounds, 0.53% hits | AID 588579; further: potency means the concentration at half of the fitted maximal effect; on the % scale 0 is the no-effect control and ±100 the full control effect
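Activity was followed as the change in fluorescence between reads at 0 and 10 min after starting the reaction with 50 nM substrate. Beforehand, 10 nM polymerase had been preincubated with compound for 15 min at room temperature.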
Pol iota inh: blocks human DNA polymerase iota activity; Q9UNA4; Potency, µM (doses to about 115 µM), for inactives: at the highest dose activity, negative = inhibition, usual class: inhibitors; AID 588590; Pol iota fluorescent replication assay, 10 min; 390,000 compounds, 1% hits; further: potency means the concentration at half of the fitted maximal effect
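Fluorescent replication assay read twice, at 0 min and 10 min after adding 50 nM (final) substrate. Enzyme (10 nM) and compounds were first incubated 15 min at room temperature; enzyme-free buffer wells were negative controls.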
WRN helicase inh: blocks human WRN helicase; Potency, µM (highest dose often 114 µM), without a hit: at the top dose activity change, negative = inhibition, most hits filed as inhibitors; WRN helicase unwinding, fluorescent forked duplex, kinetic; 360,000 compounds, 0.46% hits; Q14191; AID 651768; further: potency means the concentration at half of the fitted maximal effect; on the % scale 0 is the no-effect control and ±100 the full control effect; nearly all actives have a fitted effect of over 55% in size
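Enzyme (20 nM final) and test compound sit together 15 min at room temperature before substrate addition. Substrate is a single-forked duplex oligonucleotide (100 nM) labelled with fluorophore and quencher, with 2 mM ATP; helicase unwinding raises red fluorescence, read kinetically.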
GALK inh confirm: galactokinase (human) inhibition, confirmation; Potency, µM (top dose mostly 115 µM), inactives show at the highest dose activity, negative = inhibition, actives largely listed as inhibitors; 150 compounds, 70% hits; purified GALK, Kinase-Glo ATP depletion luminescence; shares compounds with Pol eta inh-1; AID 2015
Target sequence (P51570 whole entry, looked up): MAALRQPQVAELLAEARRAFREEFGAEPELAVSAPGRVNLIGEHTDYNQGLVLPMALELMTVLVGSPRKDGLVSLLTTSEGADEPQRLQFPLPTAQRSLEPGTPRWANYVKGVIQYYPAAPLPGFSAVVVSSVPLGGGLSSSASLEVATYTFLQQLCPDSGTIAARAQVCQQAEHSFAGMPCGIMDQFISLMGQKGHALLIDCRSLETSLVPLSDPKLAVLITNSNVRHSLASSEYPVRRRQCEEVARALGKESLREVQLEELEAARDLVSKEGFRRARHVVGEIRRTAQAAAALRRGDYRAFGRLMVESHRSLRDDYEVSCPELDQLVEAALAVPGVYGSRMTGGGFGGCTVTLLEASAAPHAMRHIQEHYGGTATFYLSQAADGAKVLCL
GALK redox cs: counter-screen for GALK inhibitors: redox cycling H2O2 generation | shares compounds with Pol eta inh-1 | Phenol red-HRP H2O2 redox cycling, absorbance 600 nm | Potency, µM (doses to about 115 µM), for the others: top-dose activity change, negative = H2O2 signal, usual class: inhibitors | 150 compounds, 40% hits | AID 2035
HEK293 tox: reduces HEK-293 cell viability in GALK counter-screen; shares compounds with Pol eta inh-1; Potency, µM (titrated, usually from 46.1 µM), for the others: at the highest dose activity change, negative = cytotoxicity, usual class: inhibitors; HEK-293 viability, ATP luminescence (CellTiter-Glo), 24/48 h; 170 compounds, 10% hits; further: potency means the concentration at half of the fitted maximal effect; on the % scale 0 is the no-effect control and ±100 the full control effect
Pol kappa inh-2: confirmation of human DNA polymerase kappa inhibitors; 920 compounds, 76% hits; purified Pol-kappa, fluorescent strand-displacement substrate; shares compounds with Pol eta inh-1; Potency, µM, usual class: inhibitors; further: potency means the concentration at half of the fitted maximal effect
Pol eta inh-2: Pol eta (human) inhibition, cherry-pick confirmation. 2,600 compounds, 64% hits. shares compounds with Pol eta inh-1. Potency, µM, hits mostly inhibitors. Pol eta primer extension, TAMRA/BHQ fluorescence, 10 min. AID 720502; further: potency means the concentration at half of the fitted maximal effect
Starred values were filed as active, the others as inactive; u = inconclusive; x = not tested or not shown; [ ] = dose if it differs, or a comment. The call rests on the fitted dose curve; in most records, active means well fitted curve in the direction sought with a large enough effect; inconclusive means small, poorly fitted or top-dose-only effect, or another doubt; inactive means no such curve, though single readings can be large; an effect the other way counts as inactive or inconclusive.

SMILES	POLB inh	FEN1 inh	Pol eta inh-1	Pol kappa inh-1	Pol iota inh	WRN helicase inh	Pol eta inh-2	others
Cc1ccc(-n2nc(C)c3c(C(=O)NCc4ccc(F)cc4)cc(C)nc32)cc1	-1%	2%	u	0%	24%	x	x
O=C(O)c1ccc(CNc2ccccc2C(=O)O)cc1	11µM*	-4%	u	u	u	-20%[57.1 µM]	u
CCN(CC)c1ccc(NC(=O)Nc2ccc(C(C)=O)cc2)cc1	u	-2%	-1%	-19%	2%	-2%	x
CCn1nc([N+](=O)[O-])c(C(C#N)c2nc3cc(C(F)(F)F)ccc3s2)c(Cl)c1=O (stereo not drawn)	56µM*	u	89µM*	-10%	u	u	x	Pol kappa inh-2=60*
Cc1cc(C(c2ccc(C)o2)c2ccc(C)o2)c(O)c([N+](=O)[O-])c1	6%	0%	-19%	-11%	u	-13%	x
O=C(Nc1ccc(Cl)c(Cl)c1)N(Cc1c[nH]c2ccccc12)C1CCCCC1	u	-21%	u	-20%	1%	x	x
O=C(Nc1nc(-c2ccco2)c(-c2ccco2)s1)c1cnccn1	x	-9%	u	u	50µM*	-17%[11.6 µM]	76*
CCOC(=O)c1nn(-c2ccccc2)c(=O)c2c(NC(C)=O)scc12	-24%	5%	-7%	0%	36%	-8%	x
CCCCCCCCCCCCCCCCOC(=O)N1CCN(/[N+]([O-])=N/Oc2ccc([N+](=O)[O-])cc2[N+](C)=O)CC1	x	8%	x	8%	u	x	x
COc1ccc(C(=O)C[n+]2ccccc2Cl)cc1	x	15%	x	11%	-20%	x	x
Cc1c(N=C2C=C(Br)C(=O)C(Br)=C2)c(=O)n(-c2ccccc2)n1C	40µM*	u	u	79µM*	4µM*	-1%[11.6 µM]	60*
CC1CCN(S(=O)(=O)c2ccc3c(c2)C(Cl)(Cl)C(=O)N3)CC1	x	x	32µM*	x	x	-14%[11.6 µM]	u
CNc1ccc(Br)cc(C(=O)/C=C/c2ccc3c(c2)OCO3)c1=O	20µM*	50µM*	10µM*	35µM*	3.2µM*	u	u
O=C(O)c1cccc(-c2ccc(/C=N/NC(=O)C3COc4ccccc4O3)o2)c1 (stereo not drawn)	20µM*	-8%	28µM*	u	u	u	60*
CCc1nn(CCCC(=O)N2CCN(c3cc(Cl)ccc3C)CC2)c(=O)c2cc3occc3n12	20%	-22%	-14%	-12%	-4%	x	x
Cc1c(C(=O)O)sc2nc3n(c(=O)c12)CCC3	18µM*	-8%	7.9µM*	u	11µM*	-30%	60*
N[C@@H]1CCN(O)C1=O	x	x	x	-11%[60.1 µM]	x	x	x
Cc1nc(Nc2nc3ccccc3o2)nc2c1CCCC2	x	x	x	x	x	x	x	HEK293 tox=-13%
COc1ccc(/C=N/Nc2nc(C(=O)O)cs2)cc1	u	1%	32µM*	u	20µM*	-14%	u
CC(C)=CCC[C@](C)(O)C1CC[C@]2(C)[C@@H]1CC[C@@H]1[C@@]3(C)CCC(=O)C(C)(C)[C@@H]3CC[C@]12C (stereo partly drawn)	x	x	x	3%[60.1 µM]	x	x	x
COc1ccc(Br)cc1[C@@H]1Nc2ccc(C(=O)O)cc2[C@@H]2C=CC[C@@H]21	-22%	u	79µM*	35µM*	25µM*	x	30*
O=C(/C=C/c1ccco1)c1cccc([N+](=O)[O-])c1	x	-8%	20µM*	u	50µM*	u	u
COc1ccc(C(=O)Nc2ccc(S(=O)(=O)Nc3nccc(C)n3)cc2)cc1	32%	-3%	-10%	-10%	-14%	-1%	x
CC/C(=C\c1ccc(C(=O)OC)cc1)c1cc(OC)cc2oc3ccccc3c12	x	-5%	x	8%	26%	x	x
Clc1ccc(Sc2cc(Cl)c(Cl)cc2Cl)cc1	x	x	x	-7%[60.1 µM]	x	x	x
SMILES	POLB inh	FEN1 inh	Pol eta inh-1	Pol kappa inh-1	Pol iota inh	WRN helicase inh	Pol eta inh-2	others
Cc1cc(=O)oc2cc(NC(=O)[C@H](CCCCN)NC(=O)[C@H](CC3CCCCC3)NC(=O)OCC3c4ccccc4-c4ccccc43)ccc12	x	x	x	1%[60.1 µM]	x	x	x
O=C(COc1ccc(/C=N/NC(=O)c2ccncc2)cc1)Nc1ccc([N+](=O)[O-])cc1	24%	-14%	-6%	-2%	-10%	9%[57.1 µM]	x
O=C(O)c1[nH]c2ccc(Cl)cc2c1CC(=O)N1CCN(C(=O)c2ccco2)CC1	13µM*	-16%	7.1µM*	50µM*	u	u	30*
O=C(O)c1cc(C(=O)O)cc(N2C(=O)CSC2=S)c1	2%	u	u	89µM*	22µM*	-24%[11.6 µM]	30*	Pol kappa inh-2=u
O=C1N=C(N2C=CC(=C3C=CNC=C3)C=C2)/C(=C/N=NC(=O)c2ccccc2O)S1	14µM*	u	18µM*	u	32µM*	-31%	76*
Cc1noc(NS(=O)(=O)c2ccc(NC(=O)c3ccc(Br)cc3)cc2)c1C	0%	-13%	x	u	-7%	x	x	Pol kappa inh-2=8.4*
COc1ccc(N2CCN(c3oc(/C=C/c4ccccc4OC)nc3C#N)CC2)cc1	26%	-10%	x	-12%	10%	x	x

Assay outcomes: PubChem BioAssay, National Center for Advancing Translational Sciences (NCATS)
